In PubChem BioAssay AID1159580 (chemical genetic matrix, 2015):
The campaign covered roughly 5,500 compounds. About 2,000 (36%) were called active. Another 18% or so got no clear call; they are omitted. Rule as the data show it: active = normalized growth mostly below about 0.91 (no sharp cut-off); inconclusive = no clear call, values can overlap the other calls; inactive = mostly above about 0.92. The list shows a part of the results.

Assay: chemical genetic growth profiling, strain panel (AID 1159580);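 also: tested at 20 µM; growth read once vehicle control cultures reached saturation at 30 °C; 1 = growth at the plate median or of vehicle wells; lower values mean less growth of the strain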
Details: growth OD

Measured: normalized growth

Oc1ccc2c(c1)OCC1(O)Cc3cc(O)c(O)cc3C21 (configuration not stated)
inactive: S. cerevisiae deletion strains, locus YJL187C, strain SWE1, active compounds read low 1.02 | S. cerevisiae deletion strains, locus YJR066W, strain TOR1, active compounds read low 0.906 | S. cerevisiae deletion strains, locus YKL009W, strain mrt4, active compounds read low 1.03 | S. cerevisiae deletion strains, locus YKL068W, active compounds read low 0.997 | S. cerevisiae deletion strains, locus YKL085W, strain MDH1 (second series), active compounds read low 0.978 | S. cerevisiae deletion strains, locus YKL085W, strain MDH1, active compounds read low 0.978 | S. cerevisiae deletion strains, locus YKL160W, strain elf1, active compounds read low 1.02 | S. cerevisiae deletion strains, locus YKR001C, strain vps1, active compounds read low 1.03 | S. cerevisiae deletion strains, locus YKR026C, strain gcn3, active compounds read low 1.04 | S. cerevisiae deletion strains, locus YKR091W, strain srl3, active compounds read low 1.02 | S. cerevisiae deletion strains, locus YLL001W, strain dnm1, active compounds read low 1.03 | S. cerevisiae deletion strains, locus YLL026W, active compounds read low 1.02 | S. cerevisiae deletion strains, locus YLL041C, strain sdh2, active compounds read low 1.02 | S. cerevisiae deletion strains, locus YLR027C, strain aat2, active compounds read low 1.01 | S. cerevisiae deletion strains, locus YLR039C, strain RIC1, active compounds read low 0.991 | S. cerevisiae deletion strains, locus YLR058C, strain SHM2, active compounds read low 0.959 | S. cerevisiae deletion strains, locus YLR102C, strain apc9, active compounds read low 0.991 | S. cerevisiae deletion strains, locus YLR113W, strain HOG1, active compounds read low 1.05 | S. cerevisiae deletion strains, locus YLR221C, strain rsa3, active compounds read low 1.02 | S. cerevisiae deletion strains, locus YLR258W, strain gsy2, active compounds read low 1.03 | S. cerevisiae deletion strains, locus YLR262C, strain YPT6 (second series), active compounds read low 1.04 | S. cerevisiae deletion strains, locus YLR268W, strain sec22, active compounds read low 1.05 | S. cerevisiae deletion strains, locus YLR320W, strain mms22, active compounds read low 1.04 | S. cerevisiae deletion strains, locus YLR342W, strain FKS1 (second series), active compounds read low 1.05 | S. cerevisiae deletion strains, locus YLR342W, strain FKS1, active compounds read low 1.03 | S. cerevisiae deletion strains, locus YLR357W, strain rsc2, active compounds read low 1.03 | S. cerevisiae deletion strains, locus YLR370C, strain arc18, active compounds read low 1.02 | S. cerevisiae deletion strains, locus YLR371W, strain rom2, active compounds read low 0.988 | S. cerevisiae deletion strains, locus YLR384C, strain iki3, active compounds read low 1.02 | S. cerevisiae deletion strains, locus YLR418C, strain cdc73, active compounds read low 0.991 | S. cerevisiae deletion strains, locus YML016C, strain PPZ1, active compounds read low 0.997 | S. cerevisiae deletion strains, locus YML032C, strain rad52, active compounds read low 1.05 | S. cerevisiae deletion strains, locus YML120C, strain ndi1, active compounds read low 1.03 | S. cerevisiae deletion strains, locus YML124C, strain tub3, active compounds read low 0.999 | S. cerevisiae deletion strains, locus YMR058W, strain fet3, active compounds read low 1.02 | S. cerevisiae deletion strains, locus YMR078C, strain ctf18, active compounds read low 0.988 | S. cerevisiae deletion strains, locus YMR125W, strain sto1, active compounds read low 1.04 | S. cerevisiae deletion strains, locus YMR129W, active compounds read low 1.02 | S. cerevisiae deletion strains, locus YMR205C, strain PFK2, active compounds read low 1.06 | S. cerevisiae deletion strains, locus YMR223W, strain ubp8, active compounds read low 0.981 | S. cerevisiae deletion strains, locus YMR231W, strain pep5, active compounds read low 1 | S. cerevisiae deletion strains, locus YMR307W, strain GAS1, active compounds read low 1.11 | S. cerevisiae deletion strains, locus YNL067W, strain RPL9B, active compounds read low 0.959 | S. cerevisiae deletion strains, locus YNL071W, strain lat1, active compounds read low 1.03 | S. cerevisiae deletion strains, locus YNL128W, strain TEP1, active compounds read low 0.983 | S. cerevisiae deletion strains, locus YNL183C, strain NPR1, active compounds read low 0.948 | S. cerevisiae deletion strains, locus YNL209W, strain ssb2, active compounds read low 1.01 | S. cerevisiae deletion strains, locus YNL233W, strain BNI4, active compounds read low 1 | S. cerevisiae deletion strains, locus YNL248C, strain rpa49, active compounds read low 1.03 | S. cerevisiae deletion strains, locus YNL250W, strain rad50, active compounds read low 0.957 | S. cerevisiae deletion strains, locus YNL271C, strain bni1, active compounds read low 0.983 | S. cerevisiae deletion strains, locus YNL298W, strain CLA4, active compounds read low 0.996 | S. cerevisiae deletion strains, locus YNL307C, strain MCK1, active compounds read low 0.994 | S. cerevisiae deletion strains, locus YNL322C, strain KRE1 (second series), active compounds read low 1.02 | S. cerevisiae deletion strains, locus YNL322C, strain KRE1, active compounds read low 0.981 | S. cerevisiae deletion strains, locus YNR049C, strain mso1, active compounds read low 1.02 | S. cerevisiae deletion strains, locus YNR052C, strain pop2, active compounds read low 0.959 | S. cerevisiae deletion strains, locus YOL006C, strain TOP1, active compounds read low 1.18 | S. cerevisiae deletion strains, locus YOL012C, strain htz1 0.665 | S. cerevisiae deletion strains, locus YOL147C, strain pex11, active compounds read low 1 | S. cerevisiae deletion strains, locus YOR001W, strain rrp6, active compounds read low 1.04 | S. cerevisiae deletion strains, locus YOR061W, strain CKA2, active compounds read low 1.03 | S. cerevisiae deletion strains, locus YOR069W, strain VPS5, active compounds read low 1 | S. cerevisiae deletion strains, locus YOR070C, strain gyp1, active compounds read low 1.01 | S. cerevisiae deletion strains, locus YOR080W, strain dia2, active compounds read low 1.01 | S. cerevisiae deletion strains, locus YOR083W, strain WHI5, active compounds read low 1.02 | S. cerevisiae deletion strains, locus YOR106W, strain vam3, active compounds read low 1.05 | S. cerevisiae deletion strains, locus YOR136W, strain idh2, active compounds read low 1.01 | S. cerevisiae deletion strains, locus YOR144C, strain elg1, active compounds read low 1.01 | S. cerevisiae deletion strains, locus YOR184W, strain ser1, active compounds read low 1.09 | S. cerevisiae deletion strains, locus YOR231W, strain MKK1, active compounds read low 1.01 | S. cerevisiae deletion strains, locus YOR265W, strain rbl2, active compounds read low 1.02 | S. cerevisiae deletion strains, locus YOR270C, strain vph1, active compounds read low 1.16 | S. cerevisiae deletion strains, locus YOR290C, strain snf2, active compounds read low 1.04 | S. cerevisiae deletion strains, locus YOR316C, strain cot1, active compounds read low 0.986 | S. cerevisiae deletion strains, locus YPL051W, strain arl3, active compounds read low 1.01 | S. cerevisiae deletion strains, locus YPL055C, strain LGE1, active compounds read low 1.06 | S. cerevisiae deletion strains, locus YPL078C, strain atp4, active compounds read low 1.03 | S. cerevisiae deletion strains, locus YPL106C, strain sse1, active compounds read low 0.99 | S. cerevisiae deletion strains, locus YPL240C, strain hsp82, active compounds read low 1.02 | S. cerevisiae deletion strains, locus YPL256C, strain CLN2, active compounds read low 0.995 | S. cerevisiae deletion strains, locus YPR119W, strain clb2, active compounds read low 0.978 | S. cerevisiae deletion strains, locus YPR141C, strain kar3, active compounds read low 0.964 | S. cerevisiae deletion strains, locus YPR163C, strain tif3, active compounds read low 0.996 | S. cerevisiae deletion strains, locus YPR167C, strain met16, active compounds read low 0.992 | S. cerevisiae deletion strains, strain wtn01, active compounds read low 1.02 | S. cerevisiae strains, strain wild type, active compounds read low 1.03
